# From the supplement of paper PMC6555819
# Assays:
# Test in all cases: PBM binding z-score (relative to random genomic background probes); higher = stronger binding; sequences stand for … in GC…GCGATTGACAGCGTAGAATGAAGG
# [1] = system: FXR:RXRa (NR concentration 270 nM, RXRa partner concentration 90 nM)
# How it was run: (§1)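 Binding z-scores take random background probes as their reference. They come from custom Agilent 4×180K protein-binding microarrays incubated 1 h with ligand-free nuclear receptor dimers, with antibodies against each partner (one per run) detecting binding. Scanned fluorescence was regression-normalized.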
# [2] = system: LXRa:RXRa (NR concentration 270 nM, RXRa partner concentration 90 nM)
# How it was run: as §1
# [3] = system: LXRa homodimer (NR concentration 270 nM)
# How it was run: as §1
# [4] = system: LXRb:RXRa (NR concentration 270 nM, RXRa partner concentration 90 nM)
# How it was run: as §1
# [5] = system: LXRb homodimer (NR concentration 270 nM)
# How it was run: as §1
# [6] = system: PPARa:RXRa (NR concentration 270 nM, RXRa partner concentration 90 nM)
# How it was run: as §1
# [7] = system: PPARg:RXRa (NR concentration 180 nM, RXRa partner concentration 90 nM)
# How it was run: as §1
# [8] = system: PPARg:RXRa 270nM:90nM, anti-RXR (NR concentration 270 nM, RXRa partner concentration 90 nM)
# How it was run: as §1
# [9] = system: PPARg:RXRa 30nM:10nM, anti-RXR (NR concentration 30 nM, RXRa partner concentration 10 nM)
# How it was run: as §1
# [10] = system: PPARg:RXRa 90nM:30nM, anti-RXR (NR concentration 90 nM, RXRa partner concentration 30 nM)
# How it was run: as §1
# [11] = system: PPARg:RXRa DBDmut IVT, anti-RXR (DBD mutation: RXRa K156A/R161A, NR concentration 270 nM, RXRa partner concentration 90 nM)
# How it was run: as §1
# [12] = system: PPARg:RXRa IVT, anti-PPARg (NR concentration 270 nM, RXRa partner concentration 90 nM)
# How it was run: as §1
# [13] = system: PPARg DBDmut:RXRa IVT, anti-PPARg (DBD mutation: PPARg1 K132A/R137A, NR concentration 270 nM, RXRa partner concentration 90 nM)
# How it was run: as §1
# [14] = system: PPARg DBDmut IVT, anti-PPARg (DBD mutation: PPARg1 K132A/R137A, NR concentration 270 nM)
# How it was run: as §1
# [15] = system: PPARg homodimer (NR concentration 180 nM)
# How it was run: as §1
# [16] = system: PXR:RXRa (NR concentration 270 nM, RXRa partner concentration 90 nM)
# How it was run: as §1
# [17] = system: PXR homodimer (NR concentration 270 nM)
# How it was run: as §1
# [18] = system: RARa:RXR (NR concentration 270 nM, RXRa partner concentration 90 nM)
# How it was run: as §1
# [19] = system: RARa homodimer (NR concentration 270 nM)
# How it was run: as §1
# [20] = system: RARb:RXRa (NR concentration 270 nM, RXRa partner concentration 90 nM)
# How it was run: as §1
Sequence,PBM binding z-score [1],PBM binding z-score [2],PBM binding z-score [3],PBM binding z-score [4],PBM binding z-score [5],PBM binding z-score [6],PBM binding z-score [7],PBM binding z-score [8],PBM binding z-score [9],PBM binding z-score [10],PBM binding z-score [11],PBM binding z-score [12],PBM binding z-score [13],PBM binding z-score [14],PBM binding z-score [15],PBM binding z-score [16],PBM binding z-score [17],PBM binding z-score [18],PBM binding z-score [19],PBM binding z-score [20]
CATGCAGGGTCAGCTAGGCCAGAGTAGGGACGGC,4.4,2.77,-0.597,2.03,-0.151,4.36,2.66,3.1,0.694,1.84,0.734,1.98,0.517,-0.095,0.728,2.2,-0.234,3.27,-0.247,4.14
CGAACTAGGTCAGAACCGGACAGTGAAGGATGAT,0.841,0.508,-0.0192,0.198,-0.379,2.72,4.56,4.31,1.5,3.4,7.36,7.01,0.829,-0.265,0.564,0.339,-0.0754,0.679,-0.208,2.85
GCGACTGGGGCAAAGCAGGTTACCTTAAGGTTGG,0.232,0.16,-0.422,0.247,-0.607,1.31,0.947,1.35,-0.661,0.437,4.98,3.47,-0.487,-1.22,-0.599,0.288,-0.563,0.523,-0.791,0.877
GCTTACGGGTCAAAGGTTATAGGATGAATAGAAT,7.58,5.53,0.854,5.77,0.455,6.89,11.4,9.24,10,10.9,4.59,5.81,2.01,1.61,3.34,6.34,0.559,8.36,1.33,4.59
CGAACTAGGTCAAGGAAAGTGAATCTCCGCACGC,2.69,1.93,-0.152,1.2,-0.225,4.55,7.18,6.18,3.7,5.66,7.89,8.29,1.18,0.515,1.22,0.813,-0.499,1.62,0.0155,3.9
GCAGACAGGTGAAACGCGGGTAACTCAGGGTGGC,0.0652,0.351,-0.771,-0.193,-1.11,0.839,0.342,-0.106,-0.712,-0.458,1.2,0.724,-0.459,-1.01,-0.647,-0.0302,-0.747,0.318,-0.909,0.691
ATCTCTAGGTAAACATAGTTCAGTGAATGCAAAT,0.367,4.22,0.983,1.07,0.728,0.819,1.12,1.07,0.499,0.945,2.31,2.59,0.983,1.45,1.28,1.35,0.955,0.73,1.3,1.01
AATACAGGGTCATCGTAGGCCAGAGTACGCACAG,7.52,6.07,2.44,4.7,1.5,5.73,6.55,6.09,2.58,4.87,2.76,4.32,1.59,1.19,1.96,4.94,0.48,4.82,0.854,4.37
CCTGCTAGATCATGGTCAGCTAATCTACAGTATG,-0.747,-0.678,-0.68,-0.476,-0.922,-0.672,0.0409,-0.513,-0.306,-0.269,0.393,-0.546,-0.661,-0.698,-0.74,-0.448,-0.524,-0.328,-0.726,-0.0385
CCTACTGGGCCATTCAGATGTCATTGATCATATG,-0.368,-0.638,-0.391,-0.292,-0.418,0.25,0.6,0.494,0.00113,0.0703,4.47,3.44,-0.00111,0.0316,0.0941,-0.564,-0.799,-0.682,-0.198,0.127
